In the library only some 1.1% were active in any assay of this set; here they are far more common.
BioA inh: blocks M. tuberculosis BioA enzyme activity; purified M. tuberculosis BioA enzyme, plate reader; inhibition, % at 9.99 µM; actives 0.096% (n = 360,000); in the data active = inhibition above about 40%; inconclusive = no clear call, values can overlap the other calls
PrP 5UTR inh: suppresses PrP 5' UTR mRNA reporter expression | inhibition, % (test concentration not listed) | cell-based PrP 5' UTR mRNA reporter, plate reader | actives 0.35% (n = 340,000); in the data active = inhibition above about 52%; note: 0 = median of the neutral control wells
TcdB inh: blocks C. difficile toxin B glycohydrolase activity; P18177; TcdB glycohydrolase enzymatic assay, plate reader; inhibition, % at 9.99 µM; actives 0.24% (n = 350,000); AID 652162; in the data active = inhibition above about 10%
Target sequence (P18177 whole entry, looked up): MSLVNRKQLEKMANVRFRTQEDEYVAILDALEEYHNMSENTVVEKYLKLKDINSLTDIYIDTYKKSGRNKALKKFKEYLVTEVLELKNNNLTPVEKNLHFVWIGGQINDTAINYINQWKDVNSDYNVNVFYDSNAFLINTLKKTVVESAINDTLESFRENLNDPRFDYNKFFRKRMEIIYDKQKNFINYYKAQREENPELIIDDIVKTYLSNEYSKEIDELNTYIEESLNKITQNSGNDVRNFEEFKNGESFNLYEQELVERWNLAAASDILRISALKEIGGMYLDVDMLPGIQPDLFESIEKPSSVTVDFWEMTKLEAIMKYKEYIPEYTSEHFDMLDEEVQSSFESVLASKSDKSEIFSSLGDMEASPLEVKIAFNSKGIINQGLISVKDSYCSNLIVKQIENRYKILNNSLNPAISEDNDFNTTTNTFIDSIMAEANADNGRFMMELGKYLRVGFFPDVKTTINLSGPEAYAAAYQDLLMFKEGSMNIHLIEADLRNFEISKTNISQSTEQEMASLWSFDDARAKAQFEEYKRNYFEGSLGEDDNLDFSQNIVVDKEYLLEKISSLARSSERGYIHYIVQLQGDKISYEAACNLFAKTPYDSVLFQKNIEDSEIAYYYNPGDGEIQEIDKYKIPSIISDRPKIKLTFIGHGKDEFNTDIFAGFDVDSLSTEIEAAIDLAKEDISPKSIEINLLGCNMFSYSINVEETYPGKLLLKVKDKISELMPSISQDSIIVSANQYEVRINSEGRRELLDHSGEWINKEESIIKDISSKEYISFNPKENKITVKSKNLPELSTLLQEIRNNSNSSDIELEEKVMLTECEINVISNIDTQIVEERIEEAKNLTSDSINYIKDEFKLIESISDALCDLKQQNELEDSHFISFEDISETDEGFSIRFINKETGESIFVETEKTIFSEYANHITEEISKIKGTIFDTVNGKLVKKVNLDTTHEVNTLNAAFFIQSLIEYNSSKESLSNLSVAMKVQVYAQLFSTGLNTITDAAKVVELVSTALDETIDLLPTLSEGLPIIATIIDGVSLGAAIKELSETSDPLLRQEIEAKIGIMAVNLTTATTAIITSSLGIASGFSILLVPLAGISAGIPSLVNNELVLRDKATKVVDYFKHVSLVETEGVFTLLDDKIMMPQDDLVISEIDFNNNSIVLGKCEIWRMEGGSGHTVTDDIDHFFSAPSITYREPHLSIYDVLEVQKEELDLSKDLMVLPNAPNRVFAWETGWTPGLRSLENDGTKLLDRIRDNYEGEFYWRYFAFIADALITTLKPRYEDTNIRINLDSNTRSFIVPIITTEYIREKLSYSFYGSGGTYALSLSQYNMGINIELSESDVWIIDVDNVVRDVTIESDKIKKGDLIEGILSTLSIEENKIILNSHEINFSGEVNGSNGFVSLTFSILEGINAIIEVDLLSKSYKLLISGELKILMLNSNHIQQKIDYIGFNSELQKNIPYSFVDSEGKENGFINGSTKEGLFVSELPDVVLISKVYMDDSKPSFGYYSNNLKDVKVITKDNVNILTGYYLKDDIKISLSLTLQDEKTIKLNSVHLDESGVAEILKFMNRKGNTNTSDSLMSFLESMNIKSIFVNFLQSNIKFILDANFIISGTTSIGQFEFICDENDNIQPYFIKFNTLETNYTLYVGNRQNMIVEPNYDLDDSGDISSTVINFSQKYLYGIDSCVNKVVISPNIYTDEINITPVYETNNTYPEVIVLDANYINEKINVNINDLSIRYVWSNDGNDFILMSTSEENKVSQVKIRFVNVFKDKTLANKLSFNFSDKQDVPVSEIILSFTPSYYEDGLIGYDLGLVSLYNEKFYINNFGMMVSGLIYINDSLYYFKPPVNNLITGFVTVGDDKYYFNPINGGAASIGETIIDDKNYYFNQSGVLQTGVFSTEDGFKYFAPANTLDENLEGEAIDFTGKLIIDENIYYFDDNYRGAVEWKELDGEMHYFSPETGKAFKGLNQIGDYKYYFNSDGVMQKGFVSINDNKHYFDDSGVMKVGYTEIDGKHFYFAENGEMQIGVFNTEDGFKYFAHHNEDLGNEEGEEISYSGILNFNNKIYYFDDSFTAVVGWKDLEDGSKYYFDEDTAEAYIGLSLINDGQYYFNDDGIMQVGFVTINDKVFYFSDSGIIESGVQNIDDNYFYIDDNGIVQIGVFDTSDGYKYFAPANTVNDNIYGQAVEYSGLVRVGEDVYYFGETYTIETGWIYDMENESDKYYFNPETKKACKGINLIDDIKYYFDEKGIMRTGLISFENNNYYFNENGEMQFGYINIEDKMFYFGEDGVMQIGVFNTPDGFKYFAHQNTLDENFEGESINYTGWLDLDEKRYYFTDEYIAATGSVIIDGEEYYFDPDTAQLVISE
PfHsp40 yeast: compounds rescuing yeast from Plasmodium falciparum HSP40 toxicity; S. cerevisiae expressing PfHsp40, growth rescue, ATP luminescence; growth rescue, % at 12.5 µM; actives 0.68% (n = 340,000); in the data active = growth rescue above about 28%, passing the limit was not always enough; inconclusive = no clear call, values can overlap the other calls;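 note: yeast W303a lacking pdr1 and pdr3 grown in galactose medium; growth measured after three days at 30 °C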
FadD28 binding: inhibitors of Mycobacterium tuberculosis FadD28 bisubstrate binding; FadD28 bisubstrate probe binding, fluorescence polarization; inhibition, % at 12.5 µM; actives 0.22% (n = 360,000); AID 588549; in the data active = inhibition above about 8.5%, passing the limit was not always enough; inconclusive = no clear call, values can overlap the other calls
Numbers without * were called inactive; ? = inconclusive; . = not tested or not shown.

SMILES | BioA inh | PrP 5UTR inh | TcdB inh | PfHsp40 yeast | FadD28 binding
Cc1nc(SCc2ccc(F)cc2)n[nH]1 | 0.5 | -24.8 | 0.6 | -0.7 | .
NC(=O)c1ccc(NCCc2ccccc2)c([N+](=O)[O-])c1 | 3.6 | -9.6 | 1.0 | 0.8 | -5.1
O=Cc1ccc(O)c2ncccc12 | -0.3 | 11.7 | . | 627.6* | -1.2
CN(c1ccc(OCC(=O)Nc2ccc(S(N)(=O)=O)cc2)cc1)S(=O)(=O)c1ccc(F)cc1 | 1.1 | -24.5 | 0.0 | -0.2 | -2.0
Cc1ccc(-c2cc(-c3ccc(F)cc3)n[nH]2)c(O)c1 | 1.5 | -63.0 | 1.4 | 180.3* | -0.9
Cc1noc(C)c1NC(=O)N(C)C[C@@H]1OCCCC[C@@H](C)Oc2ccc(NC(=O)CCC(F)(F)F)cc2C(=O)N([C@H](C)CO)C[C@H]1C | 1.2 | . | 0.5 | . | .
Cc1nc(S/C(=C\c2ccc(OCc3ccccc3Cl)cc2)C(=O)O)n[nH]1 | -1.8 | -0.9 | . | -1.3 | -1.5
Cc1oc(/N=C/c2ccccc2)c(C#N)c1C | 4.9 | -5.7 | 0.6 | 0.3 | 0.4
COc1ccc(/C=N/NC(=O)c2nc(-c3ccccc3)n(-c3ccccc3)n2)c(O)c1 | . | 25.9 | . | 71.5* | -2.3
C[C@H](O)C#Cc1cnc2c(c1)C(=O)N([C@H](C)CO)C[C@@H](C)[C@@H](CN(C)C(=O)CN(C)C)O2 | 0.2 | . | 2.0 | . | .
N#Cc1c(-c2ccccc2)c(-c2ccccc2)nn(CC(=O)NNC(=O)Nc2ccc(Cl)c(Cl)c2)c1=O | -1.0 | -19.8 | . | 11.1 | 16.9*
Oc1ccc(N=Nc2ccc3ccccc3c2)cc1 | 1.2 | -79.6 | 1.2 | 72.1* | -3.4
COC(=O)[C@]1(Cc2ccccc2)N[C@H](CN(C)C(=O)c2ccc(C)cc2)[C@@H]2C(=O)N(Cc3ccccc3)C(=O)[C@@H]21 | 0.0 | -19.6 | 0.2 | 47.4* | -0.4
Cc1noc(C)c1S(=O)(=O)Nc1ccc2c(c1)C(=O)N([C@H](C)CO)C[C@@H](C)[C@@H](CN(C)Cc1ccc3c(c1)OCO3)OCCCC[C@@H](C)O2 | 2.8 | . | 0.1 | . | .
CCC(=O)N1[C@H](CO)[C@H](c2ccccc2-c2ccccc2)[C@@H]1C#N | . | . | -1.7 | . | .
Cc1ccc(S(=O)(=O)/N=C2/C=C(Sc3ncn[nH]3)C(=O)c3ccccc32)cc1 | -1.4 | -39.5 | . | 119.2* | 1.9
C[C@@H]1CN([C@H](C)CO)C(=O)c2cccc(NC(=O)c3ccncc3)c2O[C@H]1CN(C)S(=O)(=O)c1ccc(F)cc1 | -1.0 | . | 0.0 | . | .
Cc1noc(C)c1NC(=O)Nc1ccc2c(c1)C(=O)N([C@H](C)CO)C[C@H](C)[C@@H](CN(C)C(=O)Nc1ccc3c(c1)OCO3)OCCCC[C@H](C)O2 | 3.6 | . | 0.2 | . | .
CCOC(=O)CSC1=C(C#N)C(c2ccc(C)o2)CC(=O)N1 (centres undefined) | 1.0 | 54.6* | 0.2 | 0.2 | -2.1
COc1ccc(CNn2c(-c3cccc(C)c3)nc3ccccc3c2=O)cc1OC | -0.2 | 3.9 | 1.1 | -0.6 | -3.2
O=C(Nc1ccccc1N1CCOCC1)c1cc2c(s1)CCCCC2 | . | -28.7 | 1.6 | 73.2* | -1.3
Cc1cc(C(=O)COc2ccccc2C(N)=O)c(C)n1CC1CCCO1 (centres undefined) | -0.6 | -31.7 | -0.1 | 1.3 | -0.5
O=C(CNc1ccc2ccccc2c1)N/N=C/c1ccc(C(=O)O)cc1 | 0.5 | -17.4 | -5.6 | 0.5 | -0.8
COc1ccc(CSc2ccc(-c3nc4ccccn4c3NCc3ccccc3)cc2OC)cc1 | -2.0 | -21.6 | . | 4.3 | 0.7
CO[C@@H]1CC[C@H]2CCOc3ccc(C#N)cc3C(=O)N(C)C[C@H](C)C(=O)N(C)C[C@H]1O2 | -2.2 | . | -0.4 | . | .
SMILES | BioA inh | PrP 5UTR inh | TcdB inh | PfHsp40 yeast | FadD28 binding
COc1ccc2nc(NC(=S)N(C)C)sc2c1 | 1.6 | -135.8 | . | 99.1* | -1.5
C/C=C/c1ccc([C@H]2[C@H](CO)N(C(=O)c3cnccn3)C23CN(C(=O)CC)C3)cc1 | . | . | 1.2 | . | .
CN(C)S(=O)(=O)c1cc(NC(=O)CSc2ncc(C(F)(F)F)cc2Cl)ccc1Cl | . | -15.4 | . | 4.5 | 12.6*
O=C(CSc1ccc(-c2ccccn2)nn1)N1CCc2ccccc21 | . | -6.4 | 0.6 | 224.5* | -2.3
COc1ccc(C(=O)c2sc3nc(-c4ccccc4)ccc3c2N)cc1 | . | -14.5 | . | -1.1 | 0.5
Cc1cccc2sc(NNC(=O)c3ccc(S(=O)(=O)N4CCc5ccccc5C4)cc3)nc12 | -0.9 | 7.8 | 1.0 | 410.1* | 2.8
CCOC(=O)c1ccc(NC(=O)CC2OCCN(CC)C2=O)cc1 (centres undefined) | 1.1 | -27.1 | . | 53.2* | -2.6
O=C(Nc1ccc2c(c1)[C@H]1C[C@@H](CC(=O)N3CCCCC3)O[C@@H](CO)[C@H]1O2)C1CCC1 | -0.9 | . | 0.9 | . | .
CCc1ccc([C@@H]2CC=C(C(=O)O)CN2S(=O)(=O)c2ccc(C)cc2)cc1 | -0.2 | -8.5 | 1.4 | -0.2 | -1.2

Screening data: PubChem BioAssay, Broad Institute
